# Data taken from PubChem BioAssay (NCATS).
# Results filed as inconclusive are left out. Unmarked numbers belong to inactive results. The source made the active and inactive calls. Calls follow the shape of the dose curve; as a rule, active = well fitted curve in the direction sought with a large enough effect; inconclusive = small, poorly fitted or top-dose-only effect, or another doubt; inactive = no such curve, though single readings can be large; an effect the other way counts as inactive or inconclusive.
# Test: qHTS of pediatric cancer cell lines to identify multiple opportunities for drug repurposing: Confirmatory screen for RD cells (AID 1347124);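 also: cells exposed to compound for 48 h before viability readout; nearly all actives have a fitted effect of over 65% in size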
# Details: RD rhabdomyosarcoma cell viability; series mostly up to 45.9 µM; activity change, negative = cytotoxic: at the top concentration
# Outline: (§1)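 Cells (500-1,000/well) in growth media were settled 5 h at 37 degrees C, then given compounds for 48 h. Viability was read as CellTiter-Glo luminescence. Primary runs used MIPE at 11 points (0.78 nM-46 µM) and NPC at 8 points (0.59 nM-46 µM); follow-ups used 11 points.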
# % is scaled to controls: 0 for no effect and ±100 for the full control effect; potency is read from the fitted curve at half-maximal effect.
Structure (SMILES),Potency,"activity change, negative = cytotoxic"
CC(C)(C)c1[nH]cnc1C=c1[nH]c(=O)c(=Cc2ccccc2)[nH]c1=O,0.018 µM (active),–
Cc1cc(CS(=O)(=O)c2ccccc2)cc(OCc2ccc(CN3CCC[C@H]3CO)cc2)c1,–,-14.6%
CCN(CCO)CCCOc1ccc2c(Nc3cc(CC(=O)Nc4cccc(F)c4)[nH]n3)ncnc2c1,–,-3.75%
CC(=O)N1CCN(c2ccc(OCc3nn(C)c(C)c3-c3cccc4c(CCCOc5cc(C)c(Cl)c(C)c5)c(C(=O)O)n(Cc5cccnc5)c34)cc2)CC1,–,-16.6%
Cc1ccc2c(c1)C(=O)[C@]1(O)CCN(c3ccccc3)C1=N2,–,10.4%
COc1cc2c(cc1Cc1cccc(Cl)c1F)c(=O)c(C(=O)O)cn2[C@H](CO)C(C)C,–,-14%
COC1CCC(C(=O)c2ccc3nc4c(cc3c2)CCCO4)CC1 (centres undefined),–,-9.25%
O=C1NC(=O)C(c2cnc3ccccn23)=C1c1cn2c3c(cccc13)CN(C(=O)N1CCOCC1)CC2,–,12.2%
CCC(=O)N1CCN(c2ccc(-n3c(=O)ccc4cnc5ccc(-c6cnc7ccccc7c6)cc5c43)cc2C(F)(F)F)CC1,–,-2.49%
CCOC(=O)[C@H](CCc1ccccc1)N[C@@H](C)C(=O)N1CCCC1C(=O)O (some centres undefined),13.1 µM (active),–
CCC[C@H](Nc1nc(-c2ccc(NC(=O)NCC)c(OC)c2)ncc1C)c1cccnc1,0.147 µM (active),–
CC[C@H](NC(=O)[C@H](C)NC)C(=O)N1C[C@@H](O)C[C@H]1Cc1c(-c2[nH]c3cc(F)ccc3c2C[C@H]2C[C@H](O)CN2C(=O)[C@H](CC)NC(=O)[C@H](C)NC)[nH]c2cc(F)ccc12,–,8.78%
Cc1csc(-c2nnc(Nc3ccc(Oc4ncccc4-c4ccnc(N)n4)cc3)c3ccccc23)c1,–,6.99%
CN[C@@H]1CN(c2ccc3c(=O)c(C(=O)O)cn(-c4nccs4)c3n2)C[C@@H]1OC,14.4 µM (active),–

# Test: qHTS of pediatric cancer cell lines to identify multiple opportunities for drug repurposing: Confirmatory screen for Rh18 cells (AID 1347125); also: nearly all actives have a fitted effect of over 55% in size
# Details: Rh18 rhabdomyosarcoma cells, viability; series mostly up to 45.9 µM; activity change, negative = cytotoxic: at the top concentration
# Outline: as §1
Structure (SMILES),Potency,"activity change, negative = cytotoxic"
CC(C)(C)c1[nH]cnc1C=c1[nH]c(=O)c(=Cc2ccccc2)[nH]c1=O,0.016 µM (active),–
Nc1[nH]nc2nnc(-c3c(-c4ccccc4)nn4ccccc34)cc12,20.8 µM (active),–
COc1cc2c(cc1Cc1cccc(Cl)c1F)c(=O)c(C(=O)O)cn2[C@H](CO)C(C)C,–,-24.2%
Cc1ccccc1-n1c(Cn2nc(-c3cccc(O)c3)c3c(N)ncnc32)nc2cccc(C)c2c1=O,–,-11.5%
CC1=C[C@@H]2[C@@H]([C@@H](O)C[C@@]3(C)[C@H]2C[C@@H](C)[C@]3(O)C(=O)CO)[C@@]2(C)Cc3cnn(-c4ccccc4)c3C=C12,–,-23.9%
